Reference: PubChem BioAssay (Tox21)
Values joined by “and” are separate entries in the source; they are usually repeats but may differ in a detail not shown here. Equal entries are not always repeated. Results filed as inconclusive are left out. More than one record can exist for a structure, and the calls need not agree. Active and inactive are the calls of the source. Unless noted, the call rests on the fitted dose curve; in most records, active means well fitted curve in the direction sought with a large enough effect in the repeat runs; inconclusive means weak or mixed curves; inactive means no such curve, though single readings can be large; an effect the other way counts as inactive or inconclusive.

Key:
[1] = qHTS assay to identify small molecule agonists of the peroxisome proliferator-activated receptor delta (PPARd) signaling pathway - cell viability counter screen (AID 743211); further: nearly all actives have a fitted effect of over 55% in size; further: potency means the concentration at half of the fitted maximal effect
Procedure, shortened: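 Following 5 h plating at 37 C and 5% CO2, PPARd UAS-bla HEK293H cells took up test compounds for 17 h. Viability was quantified by luminescence 30 min after CellTiter-Glo addition at room temperature.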

[2] = qHTS assay to identify small molecule antagonists of the peroxisome proliferator-activated receptor delta (PPARd) signaling pathway - cell viability counter screen (AID 743213); further: nearly all actives have a fitted effect of over 50% in size; further: potency means the concentration at half of the fitted maximal effect
Procedure, shortened: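 Viability counter-screen, qHTS format: PPARd-bla HEK293H, L165041 300 nM final, 17 h compound exposure at 37 C, CellTiter-Glo luminescence after 30 min RT.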

[3] = qHTS assay to identify small molecule agonists of the farnesoid-X-receptor (FXR) signaling pathway - cell viability counter screen (AID 743218); further: nearly all actives have a fitted effect of over 45% in size; further: potency means the concentration at half of the fitted maximal effect
Procedure, shortened: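 FXR-UAS-bla HEK 293T cells exposed to compounds for 16 h at 37C. Cytotoxicity read in the same wells by CellTiter-Glo luminescence after 30 min at room temperature, following the beta-lactamase FRET read.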

[4] = biological target: Bile acid receptor (Homo sapiens) (UniProt Q96RI1); assay: qHTS assay to identify small molecule agonists of the farnesoid-X-receptor (FXR) signaling pathway (AID 743220; active means well fitted activation curve with a large enough effect in the signal ratio in the repeat runs, not every such curve was filed as active; the % refers to the signal ratio)
Procedure, shortened: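 Beta-lactamase reporter under UAS control in GeneBLAzer FXR HEK 293T cells (5000/well) measured with LiveBLAzer FRET substrate after 2 h at room temperature. Compound exposure lasted 16 h at 37C.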

[5] = qHTS assay to identify small molecule antagonists of the farnesoid-X-receptor (FXR) signaling pathway - cell viability counter screen (AID 743221; active means well fitted cell-killing curve with a large enough effect in the repeat runs, not every such curve was filed as active; further: nearly all actives have a fitted effect of over 50% in size; further: potency means the concentration at half of the fitted maximal effect)
Procedure, shortened: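 Compound effects on cell number were measured as CellTiter-Glo luminescence in HEK 293T cells expressing FXR-UAS-bla, after 16 h at 37 C with 50 uM CDCA (final).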

[6] = qHTS assay to identify small molecule agonists of the vitamin D receptor (VDR) signaling pathway - cell viability counter screen (AID 743224); further: nearly all actives have a fitted effect of over 50% in size; further: potency means the concentration at half of the fitted maximal effect
Procedure, shortened: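 VDR-bla cells, 4 h after plating, exposed to compounds for 16 h at 37C; viability then read in the same wells as CellTiter-Glo luminescence after 30 min at room temperature, following the bla FRET read.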

[7] = qHTS assay to identify small molecule antagonists of the vitamin D receptor (VDR) signaling pathway - cell viability counter screen (AID 743225); further: nearly all actives have a fitted effect of over 50% in size; further: potency means the concentration at half of the fitted maximal effect
Procedure, shortened: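 In this counter screen, VDR-bla HEK 293T cells receive test compound plus 3 nM final calcitriol for 16 h at 37C. Room-temperature steps of 2 h with the beta-lactamase substrate, then 30 min with CellTiter-Glo, precede the luminescence read.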

[8] = qHTS assay to identify small molecule agonists of the endoplasmic reticulum stress response signaling pathway - cell viability counter screen (AID 1159517; calls by dose curve; further: nearly all actives have a fitted effect of over 50% in size; further: potency means the concentration at half of the fitted maximal effect)
Procedure, shortened: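 Counter-screen wells were identical to the reporter wells. Cells were plated at 1,500 per well and dosed for 5 hr, then read for luminescence 30 min after CellTiter-Glo addition.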

[9] = qHTS assay to identify small molecule antagonists of the retinoid-related orphan receptor gamma (ROR-gamma) signaling pathway - cell viability counter screen (AID 1159520); further: nearly all actives have a fitted effect of over 50% in size; further: potency means the concentration at half of the fitted maximal effect
Procedure, shortened: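 Tet-on ROR gamma CHO cells were given compounds for 2 hr, then doxycycline hyclate at 1 uM final, and incubated 16 hr at 37 C. Viability was measured as ATP content by CellTiter-Glo luminescence.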

[10] = biological target: Nuclear receptor ROR-gamma (Homo sapiens) (UniProt P51449); assay: qHTS assay to identify small molecule antagonists of the retinoid-related orphan receptor gamma (ROR-gamma) signaling pathway (AID 1159521; further: nearly all actives have a fitted effect of over 50% in size; further: potency means the concentration at half of the fitted maximal effect)
Procedure, shortened: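 Screening format: cell-based luciferase reporter in CHO cells with doxycycline-inducible RORγ. Compound pre-exposure lasts 2 h, doxycycline is 1 uM final, induction runs 16 h at 37 C, and ONE-Glo luminescence is read.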

[11] = qHTS assay to identify small molecule agonists of the AP-1 signaling pathway - cell viability counter screen (AID 1159525; calls by dose curve; further: nearly all actives have a fitted effect of over 55% in size; further: potency means the concentration at half of the fitted maximal effect)
Procedure, shortened: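 AP-1-bla ME-180 cells in Opti-MEM with 0.5% dialyzed FBS, compound exposure 5 h at 37 C in 15-point titration. Viability read in the same wells as ATP content by CellTiter-Glo luminescence, normalised to tetra-n-octylammonium bromide and DMSO controls.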

[12] = biological target: Peroxisome proliferator-activated receptor delta (Homo sapiens) (UniProt Q03181); assay: qHTS assay to identify small molecule agonists of the peroxisome proliferator-activated receptor delta (PPARd) signaling pathway (AID 743212; calls by dose curve)
Procedure, shortened: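 Quantitative high-throughput agonist screen in a HEK293H beta-lactamase reporter line under UAS control. Compounds in DMSO, at 37 C. Fluorescence read after 2 h with FRET substrate at room temperature.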

[13] = biological target: Peroxisome proliferator-activated receptor delta (Homo sapiens) (UniProt Q03181); assay: qHTS assay to identify small molecule antagonists of the peroxisome proliferator-activated receptor delta (PPARd) signaling pathway (AID 743215; active means well fitted inhibition curve with a large enough effect in the signal ratio in the repeat runs, not every such curve was filed as active; the % refers to the signal ratio;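 further: cells stimulated with agonist L165041 at 300 nM final during compound exposure; series mostly up to about 62 µM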)
Procedure, shortened: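 PPARd-bla HEK293H cells (UAS-bla reporter) preincubated 5 h, then given compound plus 300 nM final L165041 agonist for 17 h at 37 C. Beta-lactamase activity read by LiveBLAzer B/G FRET substrate fluorescence after 2 h at room temperature.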

[14] = biological target: Vitamin D3 receptor (Homo sapiens) (UniProt P11473); assay: qHTS assay to identify small molecule agonists of the vitamin D receptor (VDR) signaling pathway (AID 743222; calls by dose curve)
Procedure, shortened: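 VDR-bla cells plated 4 h at 37 C, then exposed to compounds for 16 h at 37 C. Beta-lactamase reporter activity measured by fluorescence after 2 h room-temperature loading with LiveBLAzer B/G FRET substrate.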

[15] = biological target: Vitamin D3 receptor (Homo sapiens) (UniProt P11473); assay: qHTS assay to identify small molecule antagonists of the vitamin D receptor (VDR) signaling pathway (AID 743223; active means well fitted inhibition curve with a large enough effect in the signal ratio in the repeat runs, not every such curve was filed as active; the % refers to the signal ratio)
Procedure, shortened: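 Beta-lactamase activity in VDR-bla cells is measured by FRET substrate fluorescence (2 h, room temperature) after cells spend 16 h at 37C with test compound and 3 nM final 1alpha,25-dihydroxyvitamin D3.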

[16] = qHTS assay to identify small molecule agonists of the AP-1 signaling pathway (AID 1159526; calls by dose curve; further: potency means the concentration at half of the fitted maximal effect)
[17] = qHTS assay to identify small molecule agonists of the endoplasmic reticulum stress response signaling pathway (AID 1159516; active means well fitted activation curve with a large enough effect in the signal ratio in the repeat runs, not every such curve was filed as active; the % refers to the signal ratio)
Procedure, shortened: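 CellSensor ESRE-bla HeLa cells, 1,500 per well, plated overnight, then exposed to compounds for 5 hr at 37 C. Beta-lactamase reporter read with LiveBLAzer B/G FRET substrate after 2 hr at room temperature, 405 nm excitation, 460 and 530 nm emission.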

[18] = biological target: Retinoic acid receptor RXR-alpha (Homo sapiens) (UniProt P19793); assay: qHTS assay to identify small molecule agonists of the RXR signaling pathway (AID 1159527; calls by dose curve; further: nearly all actives have a fitted effect of over 35% in size)
Procedure, shortened: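 Fluorescence ratio readout (460 vs 530 nm) from GeneBLAzer RXR-alpha HEK 293T cells after 16 hr compound treatment; cells seeded 5 hr beforehand in low-serum, charcoal-stripped medium.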

[19] = biological target: Bile acid receptor (Homo sapiens) (UniProt Q96RI1); assay: qHTS assay to identify small molecule antagonists of the farnesoid-X-receptor (FXR) signaling pathway (AID 743217; active means well fitted inhibition curve with a large enough effect in the signal ratio in the repeat runs, not every such curve was filed as active; the % refers to the signal ratio)
Procedure, shortened: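 FXR-UAS-bla HEK 293T cells (beta-lactamase reporter) given compound plus chenodeoxycholic acid (50 uM final), 16 h at 37C. LiveBLAzer B/G FRET substrate added for 2 h at room temperature; fluorescence read.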

Measured: Potency

Chain of Vitamin D3 receptor (Homo sapiens) (P11473 whole entry, looked up): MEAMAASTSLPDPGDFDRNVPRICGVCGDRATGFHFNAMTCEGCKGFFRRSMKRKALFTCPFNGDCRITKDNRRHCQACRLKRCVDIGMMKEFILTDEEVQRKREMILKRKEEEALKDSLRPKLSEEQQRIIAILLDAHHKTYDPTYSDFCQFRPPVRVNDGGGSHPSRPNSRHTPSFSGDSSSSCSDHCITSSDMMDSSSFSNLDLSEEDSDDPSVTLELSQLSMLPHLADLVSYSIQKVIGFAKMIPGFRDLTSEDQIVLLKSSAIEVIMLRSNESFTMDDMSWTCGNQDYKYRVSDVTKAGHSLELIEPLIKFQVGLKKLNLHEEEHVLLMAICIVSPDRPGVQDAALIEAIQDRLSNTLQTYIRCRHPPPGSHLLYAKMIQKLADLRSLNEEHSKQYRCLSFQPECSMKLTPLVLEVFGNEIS
Chain of Retinoic acid receptor RXR-alpha (Homo sapiens) (P19793 whole entry, looked up): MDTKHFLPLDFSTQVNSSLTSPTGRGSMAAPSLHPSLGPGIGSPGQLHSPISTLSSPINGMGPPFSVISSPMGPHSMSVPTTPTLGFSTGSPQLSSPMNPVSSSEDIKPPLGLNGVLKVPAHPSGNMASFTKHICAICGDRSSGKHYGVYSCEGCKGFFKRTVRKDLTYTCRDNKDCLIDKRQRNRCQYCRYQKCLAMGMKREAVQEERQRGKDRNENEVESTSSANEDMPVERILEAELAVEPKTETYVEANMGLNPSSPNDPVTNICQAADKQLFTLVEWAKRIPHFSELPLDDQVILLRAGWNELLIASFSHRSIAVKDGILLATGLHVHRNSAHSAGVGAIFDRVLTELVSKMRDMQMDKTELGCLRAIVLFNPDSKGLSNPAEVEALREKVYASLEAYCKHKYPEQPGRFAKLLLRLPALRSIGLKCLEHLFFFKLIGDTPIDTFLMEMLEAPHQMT
Chain of Bile acid receptor (Homo sapiens) (Q96RI1 whole entry, looked up): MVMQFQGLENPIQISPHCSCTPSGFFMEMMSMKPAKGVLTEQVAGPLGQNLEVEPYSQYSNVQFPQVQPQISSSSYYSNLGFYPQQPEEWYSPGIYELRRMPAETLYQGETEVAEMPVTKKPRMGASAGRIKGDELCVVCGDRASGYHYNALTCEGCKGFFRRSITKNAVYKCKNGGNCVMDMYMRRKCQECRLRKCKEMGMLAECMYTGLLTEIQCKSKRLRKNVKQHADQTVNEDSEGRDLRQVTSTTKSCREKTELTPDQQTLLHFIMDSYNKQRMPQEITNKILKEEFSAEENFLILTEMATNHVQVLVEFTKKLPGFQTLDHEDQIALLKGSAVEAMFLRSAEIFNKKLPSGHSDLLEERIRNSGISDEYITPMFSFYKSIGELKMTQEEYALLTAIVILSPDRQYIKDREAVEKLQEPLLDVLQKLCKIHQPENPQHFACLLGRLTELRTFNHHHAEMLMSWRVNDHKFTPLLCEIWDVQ
Chain of Peroxisome proliferator-activated receptor delta (Homo sapiens) (Q03181 whole entry, looked up): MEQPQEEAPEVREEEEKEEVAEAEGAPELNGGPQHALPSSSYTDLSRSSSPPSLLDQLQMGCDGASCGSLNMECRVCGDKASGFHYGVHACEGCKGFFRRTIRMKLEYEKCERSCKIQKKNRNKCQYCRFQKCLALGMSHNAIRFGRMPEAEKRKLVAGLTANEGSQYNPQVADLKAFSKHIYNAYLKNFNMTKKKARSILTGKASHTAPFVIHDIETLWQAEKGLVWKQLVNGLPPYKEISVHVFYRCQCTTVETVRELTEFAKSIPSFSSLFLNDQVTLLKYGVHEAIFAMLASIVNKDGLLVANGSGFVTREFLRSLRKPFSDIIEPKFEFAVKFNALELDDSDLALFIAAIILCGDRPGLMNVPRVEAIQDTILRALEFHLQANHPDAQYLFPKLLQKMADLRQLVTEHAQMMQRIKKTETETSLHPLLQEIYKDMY

Oc1c(Cl)cc(Cl)c(Cl)c1Cc1c(O)c(Cl)cc(Cl)c1Cl
active: [1] 27.5 µM and 13.3 µM | [2] 38.8 µM and 24.5 µM | [3] 21.8 µM and 24.5 µM | [5] 48.9 µM | [6] 24.5 µM and 21.9 µM and 2.66 µM | [7] 54.8 µM and 27.5 µM and 9.52 µM | [8] 17.3 µM and 49 µM | [9] 1.53 µM and 1.93 µM and 1.68 µM | [10] 966 nM and 1.37 µM and 841 nM | [11] 27.5 µM
inactive: [4]

CC[C@]1(O)C[C@@H]2CN(CCc3c([nH]c4ccccc34)[C@@](C(=O)OC)(c3cc4c(cc3OC)N(C)[C@H]3[C@@](O)(C(=O)OC)[C@H](OC(C)=O)[C@]5(CC)C=CCN6CC[C@]43[C@@H]65)C2)C1
active: [10] 596 nM and 8.41 µM | [16] 0.268 µM
not listed: [4] | [9] | [17] | [18] | [19]
inactive: all other assays above

CC(=O)CC(C)=O
not listed: [4] | [7] | [10] | [13] | [14] | [15] | [19]
inactive: all other assays above

CC(=O)OCC1=C(C(=O)O)N2C(=O)[C@@H](NC(=O)Cc3cccs3)[C@H]2SC1
not listed: [7] | [10] | [12] | [13] | [15]
inactive: all other assays above

NC(=Nc1ccccc1)Nc1ccccc1
not listed: [2] | [4] | [14] | [15] | [16] | [17] | [18] | [19]
inactive: all other assays above

O=C(O)Cn1cnnn1
not listed: [1] | [7] | [15]
inactive: all other assays above

CC(C)(C)c1ccc(O)c(C(C)(C)C)c1
43.1 µM (active) and inactive: [10]
active: [1] 38.7 µM and 49 µM | [2] 38.7 µM and 49 µM | [5] 54.9 µM | [6] 34.5 µM and 30.9 µM | [7] 24.4 µM and 43.6 µM | [8] 54.7 µM and 49 µM | [9] 54.3 µM | [11] 34.5 µM
inactive: [14]

CC(=O)C1=C(C)[C@@H]2C[C@@]3(C1)[C@H](C)CC[C@H]3C2(C)C
not listed: [3] | [8] | [10] | [17]
inactive: all other assays above
